This is part of a sample that, as a whole, favours compounds with a hit. Of some 83,000 tested, about 20% had one in any assay.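 Growth was measured after 48 h exposure to one concentration of compound in 96-well plates. Values under 10 count as active.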 Values without a mark were called inactive. The source made the active and inactive calls.

Among the test systems are DU-145 prostate; K-562 leukemia; MALME-3M melanoma; MDA-MB-231 breast; RXF 393 renal; SF-268 CNS; SF-295 CNS; SF-539 CNS; UACC-257 melanoma; M14 melanoma.
Holding throughout (test): NCI-60 one-dose screen, 48 h (100 = growth as untreated, 0 = no growth, -100 = all killed)
What all share (details): 10 µM unless noted

As to `Cn1c(I)c(C#C[Si](C)(C)C)c(=O)n(C(=O)c2ccccc2)c1=O`, the growth in the assay on DU-145 prostate is 0.184% (active); with K-562 leukemia, -95.2% (active); in the assay with MALME-3M melanoma, -10.3% (active); with MDA-MB-231 breast it was 64.2%; with RXF 393 renal, -81.5% (active); in the assay on SF-268 CNS it was -18% (active). The growth is 87.9% in the assay with SF-295 CNS, 69.4% in the assay on SF-539 CNS, -20.8% (active) in the assay on UACC-257 melanoma and -54.7% (active) with M14 melanoma.
`COc1nc(N(C)O)nc(N(C)O)n1`: the growth in the assay with DU-145 prostate was 23.5%; with K-562 leukemia it was 20.3%; in the assay with MALME-3M melanoma it was 58.6%; with MDA-MB-231 breast it was 49.1%; in the assay on RXF 393 renal, 58.5%; in the assay on SF-268 CNS it was 30.9%. For the same compound, the growth in the assay with SF-295 CNS is 60.6%; in the assay on SF-539 CNS, 20.1%; with UACC-257 melanoma it was 39.6%; with M14 melanoma, 15%.
With `CCc1ccccc1-n1c(-c2ccc(Cl)cc2)cc(-c2ccc(OC)cc2)c(C#N)c1=O`, the growth in the assay on DU-145 prostate was 94.6%; in the assay with K-562 leukemia, 101%; in the assay with MALME-3M melanoma, 148%; in the assay with MDA-MB-231 breast, 92.7%; with RXF 393 renal it was 97.5%; in the assay on SF-268 CNS it was 93.4%. The growth was 93.2% in the assay on SF-295 CNS, 102% in the assay with SF-539 CNS, 112% in the assay on UACC-257 melanoma and 93.4% with M14 melanoma.
As to `S=C(Cc1ccc2c(c1)CCCC2)N1CCOCC1`, the growth in the assay on DU-145 prostate is 104%; with K-562 leukemia, 107%; with MALME-3M melanoma, 85.6%; in the assay on MDA-MB-231 breast, 103%; in the assay with RXF 393 renal, 115%; in the assay with SF-268 CNS, 101%. For the same compound, the growth was 104% in the assay on SF-295 CNS, 99.6% in the assay on SF-539 CNS, 91.5% in the assay with UACC-257 melanoma and 99.5% in the assay on M14 melanoma.
In the case of `Cc1ccccc1NC(=O)N/C(N)=N/c1nc(-c2cccc([N+](=O)[O-])c2)cs1`, the growth is 69.3% in the assay with DU-145 prostate; 9.08% (active) in the assay on K-562 leukemia; 33% with MALME-3M melanoma; 50.4% with MDA-MB-231 breast; 56.7% in the assay with RXF 393 renal; 64% in the assay with SF-268 CNS. Also, the growth in the assay with SF-295 CNS is 15.8%; in the assay on SF-539 CNS, 41.1%; in the assay on UACC-257 melanoma it was 51.5%; in the assay on M14 melanoma, 19%.
As for `O=c1cc(C2NNC(=S)N2)c2ccc3ccccc3c2o1` (stereo not given), the growth is 109% in the assay with DU-145 prostate; 90.5% with K-562 leukemia; 104% in the assay with MALME-3M melanoma; 96.3% in the assay with MDA-MB-231 breast; 87.4% in the assay with RXF 393 renal; 102% with SF-268 CNS. Moreover, the growth in the assay on SF-295 CNS is 100%; in the assay with SF-539 CNS, 94.1%; with UACC-257 melanoma, 116%; in the assay on M14 melanoma it was 102%.
As to `COc1ccc(-c2nc(SCCC(C)C)nc(N/N=C\c3cccc(Cl)c3)c2C#N)cc1`, the growth in the assay with DU-145 prostate was 85.4%; with K-562 leukemia, 79.7%; in the assay with MALME-3M melanoma, 111%; in the assay on MDA-MB-231 breast, 53%; in the assay on RXF 393 renal, 87.5%; in the assay on SF-268 CNS it was 71.1%. Besides, the growth with SF-295 CNS was 55%; in the assay on SF-539 CNS it was 84.3%; in the assay with UACC-257 melanoma it was 87.3%; in the assay with M14 melanoma, 101%.
Turning to `O=C(O)C1CCC(=O)N1C(=O)OCc1ccccc1` (stereo not given), the growth in the assay with DU-145 prostate was 117%; with K-562 leukemia, 92.4%; with MALME-3M melanoma, 96.2%; with MDA-MB-231 breast, 112%; in the assay on RXF 393 renal it was 96.6%; with SF-268 CNS, 111%. Further, the growth was 106% in the assay on SF-295 CNS, 96.9% in the assay with SF-539 CNS, 95.4% in the assay on UACC-257 melanoma and 102% with M14 melanoma.
As to `Cc1cc(C(=O)c2ccccc2)c(C)c2c1[nH]c1ccc(Cl)cc12`, the growth was 1.86% (active) in the assay with DU-145 prostate; 11.9% in the assay on K-562 leukemia; 33.7% in the assay with MALME-3M melanoma; 30.6% in the assay on MDA-MB-231 breast; 18.9% in the assay on RXF 393 renal; 22.8% with SF-268 CNS. The growth in the assay on SF-295 CNS is 6.92% (active); in the assay with SF-539 CNS, -14.9% (active); with UACC-257 melanoma it was 66.1%; in the assay on M14 melanoma, 19.6%.
For the compound `COc1c(CCC[P+](c2ccccc2)(c2ccccc2)c2ccccc2)cc2c(c1OC)OCO2`, the growth in the assay with DU-145 prostate was 23.5%; in the assay with K-562 leukemia it was 12.3%; in the assay on MALME-3M melanoma, 9.97% (active); in the assay on MDA-MB-231 breast it was -8.84% (active); with RXF 393 renal, 29%; in the assay with SF-268 CNS, 15.4%. Besides, the growth was 20.8% with SF-295 CNS, 20.2% with SF-539 CNS, -3.96% (active) in the assay with UACC-257 melanoma and 12.2% in the assay with M14 melanoma.
On to `COc1cc(C2CC(c3ccc(Nc4ccnc5cc(Cl)ccc45)cc3)=NN2C=O)cc(OC)c1OC` (stereo not given), for which the growth in the assay on DU-145 prostate is 66.4%; in the assay with K-562 leukemia it was 26%; in the assay with MALME-3M melanoma, 25.2%; in the assay on MDA-MB-231 breast it was 85.8%; in the assay on RXF 393 renal it was 83.6%; with SF-268 CNS it was 90.1%. The growth was 75.2% in the assay with SF-295 CNS, 73.2% in the assay with SF-539 CNS, 60.1% in the assay on UACC-257 melanoma and 75.1% in the assay with M14 melanoma.
For `C[C@H]1[C@H]2[C@H]3CC[C@@H]4[C@@]5(C)C/C(=C/c6cccnc6)C(=O)C(C)(C)[C@@H]5CC[C@@]4(C)[C@]3(C)CC[C@]23CO[C@]1(C)[C@@H](C(=O)/C=C\c1cccnc1)C3`, the growth is -28.8% (active) in the assay with DU-145 prostate; 6.51% (active) in the assay on K-562 leukemia; -33.5% (active) with MALME-3M melanoma; -30.7% (active) in the assay with MDA-MB-231 breast; -91.8% (active) in the assay on RXF 393 renal; 7.1% (active) with SF-268 CNS. Besides, the growth is 6.07% (active) in the assay on SF-295 CNS, -32.4% (active) in the assay with SF-539 CNS, 13.2% in the assay with UACC-257 melanoma and -20.1% (active) with M14 melanoma.
With `N=C1CCC(=N)c2c1c(O)c1ccccc1c2O`, the growth was 106% in the assay with DU-145 prostate; 65.1% in the assay on K-562 leukemia; 135% in the assay with MALME-3M melanoma; 89.6% with MDA-MB-231 breast; 79.6% with RXF 393 renal; 85.4% in the assay on SF-268 CNS. Also, the growth with SF-295 CNS is 102%; with SF-539 CNS, 171%; with UACC-257 melanoma, 101%; with M14 melanoma, 118%.
Consider `CC(C)(C)OC(=O)Nc1ccc2c(c1)C(NC(=O)Nc1cccc(C#N)c1)CC(C)(C)O2` (stereo not given), for which the growth is 71.6% with DU-145 prostate; 23.3% with K-562 leukemia; 39% with MALME-3M melanoma; 68.8% with MDA-MB-231 breast; 72.4% with RXF 393 renal; 53.4% in the assay with SF-268 CNS. Moreover, the growth with SF-295 CNS was 31.9%; in the assay with SF-539 CNS it was 66.8%; with UACC-257 melanoma, 27.2%; in the assay with M14 melanoma, 47.5%.
On to `COC(=O)[C@]12CC[C@@H](C)[C@H](C)[C@@H]1C1=CC[C@@H]3[C@@]4(C)C(C=O)=C[C@@](C)(COC(=O)c5ccco5)[C@@H]4C(=O)C[C@@]3(C)[C@]1(C)CC2`, for which the growth is 42% in the assay on DU-145 prostate; 22.7% in the assay with K-562 leukemia; -17% (active) in the assay on MALME-3M melanoma; 39.4% in the assay on MDA-MB-231 breast; 47.6% in the assay on RXF 393 renal; 44.9% with SF-268 CNS. The growth is 34.4% in the assay on SF-295 CNS, 57.7% in the assay with SF-539 CNS, -38.9% (active) in the assay on UACC-257 melanoma and 6.34% (active) in the assay with M14 melanoma.
Consider `CCOc1ccccc1-c1cc(-c2cccs2)c(C#N)c(=O)[nH]1`, for which the growth in the assay on DU-145 prostate is 111%; in the assay on K-562 leukemia, 48.6%; in the assay on MALME-3M melanoma it was 84.9%; with MDA-MB-231 breast, 89%; with RXF 393 renal it was 79.6%; with SF-268 CNS, 92.5%. Besides, the growth in the assay on SF-295 CNS is 93.6%; with SF-539 CNS it was 87.3%; with UACC-257 melanoma, 101%; with M14 melanoma it was 85.1%.
Take `Cc1cc(=O)oc2c1ccc1oc(C#N)c(C)c12`: the growth was 102% in the assay with DU-145 prostate; 108% in the assay with K-562 leukemia; 97.2% in the assay on MALME-3M melanoma; 107% with MDA-MB-231 breast; 113% in the assay on RXF 393 renal; 99.9% in the assay with SF-268 CNS. For the same compound, the growth was 102% with SF-295 CNS, 98.9% in the assay on SF-539 CNS, 105% in the assay with UACC-257 melanoma and 100% in the assay on M14 melanoma.
In the case of `CC1=NOC(=O)/C1=C\c1ccc(O)cc1`, the growth in the assay on DU-145 prostate is 111%; with K-562 leukemia, 98.2%; in the assay on MALME-3M melanoma, 100%; in the assay with MDA-MB-231 breast, 95.1%; in the assay with RXF 393 renal, 115%; in the assay on SF-268 CNS, 98.4%. For the same compound, the growth in the assay on SF-295 CNS was 99.6%; in the assay on SF-539 CNS, 98.8%; in the assay with UACC-257 melanoma, 101%; with M14 melanoma it was 103%.
With `CCN(CC)CCCCCCNc1cc(OC)c(Cl)c2cccnc12`, the growth was 95.4% in the assay on DU-145 prostate; 59.6% with K-562 leukemia; 88.4% with MALME-3M melanoma; 66.8% with MDA-MB-231 breast; 84.6% in the assay on RXF 393 renal; 85.3% with SF-268 CNS. For the same compound, the growth in the assay on SF-295 CNS is 82.3%; with SF-539 CNS, 81.9%; with UACC-257 melanoma it was -1.76% (active); in the assay with M14 melanoma, 27.2%.
Turning to `C#CCOc1nc(C)cc(C)c1C#N`, the growth with DU-145 prostate was 104%; with K-562 leukemia, 100%; in the assay with MALME-3M melanoma, 99%; with MDA-MB-231 breast it was 94.5%; with RXF 393 renal it was 106%; in the assay on SF-268 CNS, 99.6%. In addition, the growth in the assay with SF-295 CNS is 104%; with SF-539 CNS, 97.9%; in the assay with UACC-257 melanoma, 103%; in the assay with M14 melanoma, 98.1%.
In the case of `c1ccc(Nc2nc(-c3ccccn3)cs2)nc1`, the growth with DU-145 prostate was 26.5%; in the assay with K-562 leukemia it was 17.2%; in the assay with MALME-3M melanoma, 9.26% (active); with MDA-MB-231 breast, 38.9%; in the assay on RXF 393 renal, -18.8% (active); in the assay with SF-268 CNS it was 20.7%. Moreover, the growth in the assay on SF-295 CNS was 11.9%; in the assay on SF-539 CNS it was 0.697% (active); in the assay on UACC-257 melanoma it was 11.5%; in the assay on M14 melanoma, -32.8% (active).

Values taken from PubChem BioAssay (NCI).
